Several values for one entry are separate records, joined by “and”; a condition that tells them apart may be missing. Equal values may be shown once. Unmarked numbers belong to inactive results. Results filed as inconclusive are left out. Activity calls are given as the source filed them. Calls come from the whole dose curve; as a rule, active = well fitted curve in the direction sought with a large enough effect in the repeat runs; inconclusive = weak or mixed curves; inactive = no such curve, though single readings can be large; an effect the other way counts as inactive or inconclusive.
assay: qHTS assay for small molecule disruptors of the mitochondrial membrane potential (AID 720635); conditions: HepG2 mitochondrial membrane potential, Mito-MPS dye ratio; series mostly up to 83.2 µM; ratio activity, negative = MMP loss: at the top concentration; note: potency is the fitted concentration of half-maximal effect
Outline: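 HepG2 cells exposed to compound 1 hr at 37C, then Mito-MPS dye 30 min. Ratio read of aggregate (540/590 nm) versus monomer (490/535 nm) fluorescence.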
% is set by controls: 0 for no effect and ±100 for the full control effect.

Row | Structure (SMILES) | Potency | ratio activity, negative = MMP loss
1 | CC(C)C[C@H]1C(=O)N2CCC[C@H]2[C@]2(O)O[C@](NC(=O)[C@@H]3C=C4c5cccc6[nH]c(Br)c(c56)C[C@H]4N(C)C3)(C(C)C)C(=O)N12 | 10.6 µM (active) and 8.23 µM (active) | –
2 | Cc1[nH]c(C)c(Cl)c(=O)c1Cl | – | 20.2%
3 | CC(C)Nc1ccc(NC(C)C)c2c1C(=O)c1ccccc1C2=O | 11.3 µM (active) | –
4 | Cc1cccc(Nc2ccccc2)c1 | 43.3 µM (active) | –
5 | COc1cc(Cl)ccc1Oc1ccc(Cl)cc1Cl | 23.6 µM (active) | –
6 | Cc1c(N)cccc1[N+](=O)[O-] | – | -12.8% [at 95.3 µM]
7 | O=C(O)C1(C(=O)Nc2ccc(Cl)cc2Cl)CC1 | 8.63 µM (active) | –
8 | COc1cccc(N(C)C(=S)Oc2ccc3c(c2)CCCC3)n1 | 29.8 µM (active) | –
9 | CC1CCC(=O)C1=O (centres undefined) | – | 10.2% [at 95.3 µM]
10 | CC[N+](C)(CC)CCOC(=O)C(O)(c1ccccc1)C1CCCCC1 (centres undefined) | – | -3.94%
11 | CCCCCCCC/C=C\CCCCCCCC(=O)OCC | – | 14.8%
12 | CCc1cc(C2=C(C(=O)O)N(c3ccccc3C(F)(F)F)S(=O)(=O)c3ccccc32)cc2c1OCO2 | 48 µM (active) | –
13 | CCCCNc1ccc(C(=O)OCCOCCOCCOCCOCCOCCOCCOCCOCCOC)cc1 | 3.2 µM (active) | –
14 | CCC(C)c1cc(C(C)(C)C)c(O)c(C(C)(C)C)c1 (centres undefined) | 21.3 µM (active) | –
15 | CCOC(=O)COC(=O)c1cc(Oc2ccc(C(F)(F)F)cc2Cl)ccc1[N+](=O)[O-] | 61.1 µM (active) | –
16 | NC(N)=NCCC[C@H](N)C(=O)O | – | -11.3%
17 | C=CC(=O)OCCOCCOC(=O)C=C | – | -25.7% [at 95.3 µM]
18 | O=C(Nc1ccccc1)c1ccccc1O | 2.43 µM (active) | –
19 | C=CC(=O)OCCOCCOCCOCCOC(=O)C=C | – | 28.5%
20 | O=C(O)c1nc(Cl)c(Cl)c(Cl)c1Cl | – | 5.08%
21 | CCO[C@H](Cc1ccc(OCCc2ccc(OS(C)(=O)=O)cc2)cc1)C(=O)O | – | -11.9%

assay: qHTS assay to test for compound auto fluorescence at 590 nm (red) in HepG2 cells (AID 720674); conditions: HepG2 autofluorescence, red 540/590 nm, 1 h; series mostly up to 91.3 µM; fluorescence, relative to Rose Bengal: at the top concentration
Outline: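 Fluorescence at 590 nm emission following 540 nm excitation was recorded from HepG2 wells one hour after compound transfer, with DMSO-only wells as vehicle and Rose Bengal sodium equivalency as the scale.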

Row | Structure (SMILES) | Potency | fluorescence, relative to Rose Bengal
22 | CC(C)C[C@H]1C(=O)N2CCC[C@H]2[C@]2(O)O[C@](NC(=O)[C@@H]3C=C4c5cccc6[nH]c(Br)c(c56)C[C@H]4N(C)C3)(C(C)C)C(=O)N12 | inactive | –
23 | CC(C)Nc1ccc(NC(C)C)c2c1C(=O)c1ccccc1C2=O | – | 0.146% [at 46 µM]
24 | Cc1cccc(Nc2ccccc2)c1 | – | -0.215%
25 | O=C1CCCCCCCCCCCC(=O)OCCO1 | – | -0.0989%
26 | COc1cc(Cl)ccc1Oc1ccc(Cl)cc1Cl | – | -0.0724%
27 | CCCCCCCCCCCCCCOS(=O)(=O)O | – | -0.0092%
28 | Cc1c(N)cccc1[N+](=O)[O-] | – | -0.0433% [at 95.7 µM]
29 | CC(C)O.CC(C)O.CCOC(=O)/C=C(\C)O.CCOC(=O)/C=C(\C)O.[Ti] | – | -0.386%
30 | C#Cc1cccc(Nc2ncnc3cc(OCCOC)c(OCCOC)cc23)c1 | – | -0.0113% [at 46 µM]
31 | O=C(O)C1(C(=O)Nc2ccc(Cl)cc2Cl)CC1 | – | 0.114%
32 | O=C(CS)Nc1ccccc1 | – | -0.366% [at 46 µM]
33 | COc1cc(Cl)c(OC)cc1N | – | 0.136%
34 | COc1cccc(N(C)C(=S)Oc2ccc3c(c2)CCCC3)n1 | – | -0.0188% [at 46 µM]
35 | CC1CCC(=O)C1=O (centres undefined) | – | -0.0387% [at 95.7 µM]
36 | CC[N+](C)(CC)CCOC(=O)C(O)(c1ccccc1)C1CCCCC1 (centres undefined) | – | -0.467% [at 46 µM]
37 | CCCCCCCC/C=C\CCCCCCCC(=O)OCC | – | 0.067%
38 | O=C(O)CC(=O)C(=O)O | – | 0.0063%

Row | Structure (SMILES) | Potency | fluorescence, relative to Rose Bengal
39 | CCc1cc(C2=C(C(=O)O)N(c3ccccc3C(F)(F)F)S(=O)(=O)c3ccccc32)cc2c1OCO2 | – | -0.177%
40 | CCCCNc1ccc(C(=O)OCCOCCOCCOCCOCCOCCOCCOCCOCCOC)cc1 | – | -0.666% [at 18.6 µM]
41 | CCC(C)c1cc(C(C)(C)C)c(O)c(C(C)(C)C)c1 (centres undefined) | – | -0.0114%
42 | CNCCCCOc1ccccc1Cc1ccccc1 | – | 0.383% [at 46 µM]
43 | CCOC(=O)COC(=O)c1cc(Oc2ccc(C(F)(F)F)cc2Cl)ccc1[N+](=O)[O-] | – | -0.0515%
44 | Nc1ncn([C@H]2C[C@H](O)[C@@H](CO)O2)c(=O)n1 | – | -0.139% [at 46 µM]
45 | NC(N)=NCCC[C@H](N)C(=O)O | – | 0.0841% [at 46 µM]
46 | C=CC(=O)OCCOCCOC(=O)C=C | – | -0.0419%
47 | CN(C)c1ccc(/C=C/c2ccc([N+](=O)[O-])cc2)cc1 | – | 0% [at 3.72 µM]
48 | CCCCCCCCCCO[C@@H]1O[C@H](CO)[C@@H](O)[C@H](O)[C@H]1O | – | 0.0107%
49 | CCCNCC(O)COc1ccccc1C(=O)CCc1ccccc1 (centres undefined) | – | -0.174% [at 46 µM]
50 | O=C(Nc1ccccc1)c1ccccc1O | – | -0.0998%
51 | CN1CCC(=C2c3ccccc3Sc3ccccc32)CC1 | – | 0.0047% [at 46 µM]
52 | C=CCOc1ccccc1OCC(O)CNC(C)C (centres undefined) | – | -0.0179% [at 18.6 µM]
53 | CCO[C@H](Cc1ccc(OCCc2ccc(OS(C)(=O)=O)cc2)cc1)C(=O)O | – | 0.0002% [at 46 µM]
54 | CCCCCCCCCCCCCCCCOS(=O)(=O)O | – | 0.634% [at 46 µM]

From PubChem BioAssay (Tox21)
